In PMC7862700, “An all-to-all approach to the identification of sequence-specific readers for epigenetic DNA modifications on cytosine”:

Legend:
Assay in all cases: DAPPL (digital affinity profiling via proximity ligation, sequencing); 10 mM Tris-HCl pH 7.5, 50 mM NaCl, 1 mM DTT, 4% glycerol, room temperature, 30 min; GST-TFs on glutathione beads, 16-mer random dsDNA library, 0.1% formaldehyde crosslink after washing; high values mean tight binding
[1] = target: T1, FLI1 (Homo sapiens, UniProt Q01543 1-452); conditions: protein: recombinant; tags: N-terminal GST; dsDNA, one strand shown
T1 sequence: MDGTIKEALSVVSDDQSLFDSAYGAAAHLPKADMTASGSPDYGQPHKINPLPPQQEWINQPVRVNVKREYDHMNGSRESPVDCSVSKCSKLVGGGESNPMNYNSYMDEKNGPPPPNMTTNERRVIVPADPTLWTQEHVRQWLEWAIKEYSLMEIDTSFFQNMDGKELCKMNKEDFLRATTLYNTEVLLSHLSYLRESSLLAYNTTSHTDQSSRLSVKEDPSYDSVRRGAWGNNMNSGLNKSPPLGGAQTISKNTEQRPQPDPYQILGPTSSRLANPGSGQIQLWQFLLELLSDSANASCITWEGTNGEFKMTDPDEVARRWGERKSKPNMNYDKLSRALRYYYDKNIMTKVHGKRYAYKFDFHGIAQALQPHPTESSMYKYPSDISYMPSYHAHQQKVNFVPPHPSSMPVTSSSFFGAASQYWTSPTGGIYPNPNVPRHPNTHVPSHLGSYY
Outline: (§1)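 Binding signal is each hexamer's read frequency for a factor divided by its frequency in the tag-only sample. The factors were GST-fused human transcription factors from yeast, captured on glutathione beads, DNA-barcoded and pooled with that sample. Pools were incubated with 200 nmole of a random double-stranded 16-mer DNA library in Tris/NaCl/DTT/glycerol buffer at room temperature for 30 min, then washed, crosslinked with 0.1% formaldehyde, proximity-ligated with BsaI/T4 ligase (1 h, 37 °C), PCR-amplified and sequenced on an Illumina NextSeq500.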

[2] = target: T2, ELK1 (Homo sapiens, UniProt P19419 1-428); conditions: protein: recombinant; tags: N-terminal GST; dsDNA, one strand shown
T2 sequence: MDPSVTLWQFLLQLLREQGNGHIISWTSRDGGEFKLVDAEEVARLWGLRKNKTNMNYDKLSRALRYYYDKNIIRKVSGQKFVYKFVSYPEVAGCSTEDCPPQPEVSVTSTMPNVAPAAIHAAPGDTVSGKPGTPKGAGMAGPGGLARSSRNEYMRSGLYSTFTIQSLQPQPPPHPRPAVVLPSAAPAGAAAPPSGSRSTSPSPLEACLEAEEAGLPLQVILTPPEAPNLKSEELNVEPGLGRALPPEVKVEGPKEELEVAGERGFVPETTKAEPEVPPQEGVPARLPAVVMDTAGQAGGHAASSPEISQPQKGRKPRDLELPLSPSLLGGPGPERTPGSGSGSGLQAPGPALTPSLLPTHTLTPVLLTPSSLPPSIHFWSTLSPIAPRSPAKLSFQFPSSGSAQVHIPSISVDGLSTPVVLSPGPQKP
Outline: as §1

[3] = target: T3, GABPA (Homo sapiens, UniProt Q06546 1-454); conditions: protein: recombinant; tags: N-terminal GST; dsDNA, one strand shown
T3 sequence: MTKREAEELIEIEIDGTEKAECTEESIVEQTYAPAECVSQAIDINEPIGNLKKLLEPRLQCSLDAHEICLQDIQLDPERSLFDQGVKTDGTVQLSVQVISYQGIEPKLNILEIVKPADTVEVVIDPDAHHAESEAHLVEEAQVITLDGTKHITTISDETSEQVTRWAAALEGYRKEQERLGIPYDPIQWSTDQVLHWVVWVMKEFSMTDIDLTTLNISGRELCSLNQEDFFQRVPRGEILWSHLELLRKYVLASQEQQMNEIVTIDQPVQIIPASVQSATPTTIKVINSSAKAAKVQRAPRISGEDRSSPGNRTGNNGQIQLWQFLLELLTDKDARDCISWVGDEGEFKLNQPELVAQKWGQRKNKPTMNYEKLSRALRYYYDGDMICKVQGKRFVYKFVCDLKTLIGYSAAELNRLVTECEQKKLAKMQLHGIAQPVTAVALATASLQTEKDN
Outline: as §1

[4] = target: T4, ERG (Homo sapiens, UniProt P11308 1-479); conditions: protein: recombinant; tags: N-terminal GST; dsDNA, one strand shown
T4 sequence: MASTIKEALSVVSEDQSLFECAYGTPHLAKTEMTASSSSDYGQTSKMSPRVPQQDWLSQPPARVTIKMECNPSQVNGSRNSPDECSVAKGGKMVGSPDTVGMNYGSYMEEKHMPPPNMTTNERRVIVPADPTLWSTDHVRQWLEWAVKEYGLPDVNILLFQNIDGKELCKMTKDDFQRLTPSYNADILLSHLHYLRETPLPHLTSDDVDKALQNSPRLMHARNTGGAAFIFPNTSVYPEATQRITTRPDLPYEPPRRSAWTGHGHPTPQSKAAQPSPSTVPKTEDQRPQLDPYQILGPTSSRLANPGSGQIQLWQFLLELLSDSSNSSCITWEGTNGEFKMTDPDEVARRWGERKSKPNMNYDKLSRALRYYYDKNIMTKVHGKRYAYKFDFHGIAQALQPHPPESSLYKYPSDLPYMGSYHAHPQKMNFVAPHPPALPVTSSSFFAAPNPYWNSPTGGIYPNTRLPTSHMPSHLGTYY
Outline: as §1

[5] = target: ELF1 (Homo sapiens, UniProt P32519 1-619); conditions: protein: recombinant; tags: N-terminal GST; dsDNA, one strand shown
Chain of ELF1 (P32519 whole entry): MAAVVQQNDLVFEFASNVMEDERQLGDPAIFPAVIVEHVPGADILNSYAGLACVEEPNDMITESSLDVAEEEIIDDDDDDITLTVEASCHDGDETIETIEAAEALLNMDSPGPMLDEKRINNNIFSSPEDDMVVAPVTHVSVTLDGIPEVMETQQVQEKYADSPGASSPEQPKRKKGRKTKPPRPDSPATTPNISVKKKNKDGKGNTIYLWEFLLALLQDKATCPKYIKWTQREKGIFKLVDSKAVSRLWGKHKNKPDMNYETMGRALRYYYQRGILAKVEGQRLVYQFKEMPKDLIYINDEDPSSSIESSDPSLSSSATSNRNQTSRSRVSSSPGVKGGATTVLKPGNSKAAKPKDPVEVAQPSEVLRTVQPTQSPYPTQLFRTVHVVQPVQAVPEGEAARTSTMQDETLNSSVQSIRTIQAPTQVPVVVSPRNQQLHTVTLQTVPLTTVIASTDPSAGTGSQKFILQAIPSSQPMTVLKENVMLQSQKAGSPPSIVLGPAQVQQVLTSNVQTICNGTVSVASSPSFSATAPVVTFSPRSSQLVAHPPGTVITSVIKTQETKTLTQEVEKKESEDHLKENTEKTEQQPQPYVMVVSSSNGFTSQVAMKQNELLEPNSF
Outline: as §1

[6] = target: T5, EHF (Homo sapiens, UniProt Q9NZC4 1-300); conditions: protein: recombinant; tags: N-terminal GST; dsDNA, one strand shown
T5 sequence: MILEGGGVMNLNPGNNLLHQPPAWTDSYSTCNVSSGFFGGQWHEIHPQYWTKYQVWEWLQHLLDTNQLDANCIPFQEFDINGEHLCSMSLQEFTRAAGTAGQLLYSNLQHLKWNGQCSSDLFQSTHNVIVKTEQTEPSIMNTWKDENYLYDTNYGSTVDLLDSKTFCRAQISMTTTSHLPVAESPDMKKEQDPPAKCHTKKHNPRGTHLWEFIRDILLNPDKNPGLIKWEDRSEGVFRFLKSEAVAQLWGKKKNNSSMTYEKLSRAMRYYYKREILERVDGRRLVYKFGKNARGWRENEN
Outline: as §1

[7] = target: SPI1 (Homo sapiens, UniProt P17947 1-270); conditions: protein: recombinant; tags: N-terminal GST; dsDNA, one strand shown
Outline: as §1

[8] = target: SPIB (Homo sapiens, UniProt Q01892 1-262); conditions: protein: recombinant; tags: N-terminal GST; dsDNA, one strand shown
Chain of SPIB (Q01892 whole entry): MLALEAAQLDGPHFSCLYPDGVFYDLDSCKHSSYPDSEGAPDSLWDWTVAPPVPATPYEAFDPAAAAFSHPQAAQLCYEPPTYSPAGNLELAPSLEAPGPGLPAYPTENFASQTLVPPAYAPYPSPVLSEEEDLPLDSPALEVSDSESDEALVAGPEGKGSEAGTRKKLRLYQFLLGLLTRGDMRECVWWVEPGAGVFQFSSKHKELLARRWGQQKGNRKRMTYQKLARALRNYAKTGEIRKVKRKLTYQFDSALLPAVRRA
Outline: as §1

[9] = target: T6, ELK3 (Homo sapiens, UniProt P41970 1-407); conditions: protein: recombinant; tags: N-terminal GST; dsDNA, one strand shown
T6 sequence: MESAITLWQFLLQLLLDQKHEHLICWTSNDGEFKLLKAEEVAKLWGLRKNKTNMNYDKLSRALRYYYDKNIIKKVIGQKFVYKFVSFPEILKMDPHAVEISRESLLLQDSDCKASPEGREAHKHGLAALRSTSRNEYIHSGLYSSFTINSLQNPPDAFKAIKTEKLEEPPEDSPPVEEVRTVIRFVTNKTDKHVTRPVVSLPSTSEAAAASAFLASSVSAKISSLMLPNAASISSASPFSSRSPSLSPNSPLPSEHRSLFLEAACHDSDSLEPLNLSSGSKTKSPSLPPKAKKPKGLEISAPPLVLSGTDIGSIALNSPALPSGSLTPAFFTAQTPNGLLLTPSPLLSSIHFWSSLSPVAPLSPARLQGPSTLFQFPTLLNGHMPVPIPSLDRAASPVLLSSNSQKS
Outline: as §1

[10] = target: T7, FEV (Homo sapiens, UniProt Q99581 1-238); conditions: protein: recombinant; tags: N-terminal GST; dsDNA, one strand shown
T7 sequence: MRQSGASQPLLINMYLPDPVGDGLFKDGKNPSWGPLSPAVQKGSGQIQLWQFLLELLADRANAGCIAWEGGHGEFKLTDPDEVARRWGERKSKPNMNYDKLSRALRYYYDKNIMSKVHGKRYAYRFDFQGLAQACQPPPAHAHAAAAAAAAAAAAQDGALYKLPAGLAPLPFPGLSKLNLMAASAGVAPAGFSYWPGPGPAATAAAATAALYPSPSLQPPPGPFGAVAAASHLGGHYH
Outline: as §1

[11] = target: ETV5 (Homo sapiens, UniProt P41161 1-510); conditions: protein: recombinant; tags: N-terminal GST; dsDNA, one strand shown
Chain of ETV5 (P41161 whole entry): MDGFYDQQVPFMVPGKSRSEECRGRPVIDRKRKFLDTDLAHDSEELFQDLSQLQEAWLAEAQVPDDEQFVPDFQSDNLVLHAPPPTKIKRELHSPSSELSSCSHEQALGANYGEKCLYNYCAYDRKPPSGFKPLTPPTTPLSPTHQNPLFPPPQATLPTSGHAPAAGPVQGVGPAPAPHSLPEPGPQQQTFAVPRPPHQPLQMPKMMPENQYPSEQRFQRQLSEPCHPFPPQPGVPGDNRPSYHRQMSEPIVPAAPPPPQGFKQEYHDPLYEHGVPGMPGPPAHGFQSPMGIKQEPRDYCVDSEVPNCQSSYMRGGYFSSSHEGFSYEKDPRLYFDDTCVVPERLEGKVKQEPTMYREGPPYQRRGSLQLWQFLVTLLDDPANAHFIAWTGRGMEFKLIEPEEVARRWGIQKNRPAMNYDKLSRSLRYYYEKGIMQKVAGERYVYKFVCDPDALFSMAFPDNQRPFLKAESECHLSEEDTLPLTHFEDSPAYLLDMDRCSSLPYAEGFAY
Outline: as §1

[12] = target: HSF1 (Homo sapiens, UniProt Q00613 1-529); conditions: protein: recombinant; tags: N-terminal GST; chain copies: 3; dsDNA, one strand shown
Chain of HSF1 (Q00613 whole entry): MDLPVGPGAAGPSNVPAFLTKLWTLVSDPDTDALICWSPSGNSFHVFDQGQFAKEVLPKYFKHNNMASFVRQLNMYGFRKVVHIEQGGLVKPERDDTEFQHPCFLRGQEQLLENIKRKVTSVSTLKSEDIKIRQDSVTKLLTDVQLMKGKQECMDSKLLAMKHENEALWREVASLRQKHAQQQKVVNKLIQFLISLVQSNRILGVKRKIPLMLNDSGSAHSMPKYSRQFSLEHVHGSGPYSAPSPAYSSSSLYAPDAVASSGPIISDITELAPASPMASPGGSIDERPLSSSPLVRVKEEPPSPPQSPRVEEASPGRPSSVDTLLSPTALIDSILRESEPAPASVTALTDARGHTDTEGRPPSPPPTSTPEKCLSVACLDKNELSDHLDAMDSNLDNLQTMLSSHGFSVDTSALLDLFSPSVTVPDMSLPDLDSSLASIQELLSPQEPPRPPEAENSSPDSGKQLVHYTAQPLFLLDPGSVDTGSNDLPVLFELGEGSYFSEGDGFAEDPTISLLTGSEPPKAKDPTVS
Outline: as §1

[13] = target: T8, SPIC (Homo sapiens, UniProt Q8N5J4 1-248); conditions: protein: recombinant; tags: N-terminal GST; dsDNA, one strand shown
T8 sequence: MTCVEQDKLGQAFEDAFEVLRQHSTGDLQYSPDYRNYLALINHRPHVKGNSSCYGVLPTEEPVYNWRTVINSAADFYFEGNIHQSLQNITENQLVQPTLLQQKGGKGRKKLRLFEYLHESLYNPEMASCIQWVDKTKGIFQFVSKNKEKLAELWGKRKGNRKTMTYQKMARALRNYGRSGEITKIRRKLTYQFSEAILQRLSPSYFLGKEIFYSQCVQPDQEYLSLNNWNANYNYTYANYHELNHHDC
Outline: as §1

[14] = target: ELF4 (Homo sapiens, UniProt Q99607 1-663); conditions: protein: recombinant; tags: N-terminal GST; dsDNA, one strand shown
Chain of ELF4 (Q99607 whole entry): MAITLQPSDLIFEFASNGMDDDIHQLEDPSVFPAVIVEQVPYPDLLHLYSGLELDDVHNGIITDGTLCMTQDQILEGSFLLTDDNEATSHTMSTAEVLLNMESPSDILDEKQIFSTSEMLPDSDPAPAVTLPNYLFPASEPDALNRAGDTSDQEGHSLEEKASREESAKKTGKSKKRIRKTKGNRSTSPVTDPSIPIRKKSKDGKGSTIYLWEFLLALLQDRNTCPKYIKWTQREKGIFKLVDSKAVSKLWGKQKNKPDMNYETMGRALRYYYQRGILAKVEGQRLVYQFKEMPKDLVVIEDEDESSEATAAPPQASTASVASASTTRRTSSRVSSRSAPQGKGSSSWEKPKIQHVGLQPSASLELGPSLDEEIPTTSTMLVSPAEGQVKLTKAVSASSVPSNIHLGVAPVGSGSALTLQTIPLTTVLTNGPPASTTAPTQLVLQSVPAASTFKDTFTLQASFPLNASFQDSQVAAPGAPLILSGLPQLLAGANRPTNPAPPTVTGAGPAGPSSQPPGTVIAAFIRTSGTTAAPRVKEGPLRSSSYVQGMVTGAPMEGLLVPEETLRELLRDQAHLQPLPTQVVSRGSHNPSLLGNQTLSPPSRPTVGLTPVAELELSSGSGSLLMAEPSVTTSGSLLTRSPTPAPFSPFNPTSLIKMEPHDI
Outline: as §1

[15] = target: T9, ELK4 (Homo sapiens, UniProt P28324-2 1-405); conditions: protein: recombinant; tags: N-terminal GST; dsDNA, one strand shown
T9 sequence: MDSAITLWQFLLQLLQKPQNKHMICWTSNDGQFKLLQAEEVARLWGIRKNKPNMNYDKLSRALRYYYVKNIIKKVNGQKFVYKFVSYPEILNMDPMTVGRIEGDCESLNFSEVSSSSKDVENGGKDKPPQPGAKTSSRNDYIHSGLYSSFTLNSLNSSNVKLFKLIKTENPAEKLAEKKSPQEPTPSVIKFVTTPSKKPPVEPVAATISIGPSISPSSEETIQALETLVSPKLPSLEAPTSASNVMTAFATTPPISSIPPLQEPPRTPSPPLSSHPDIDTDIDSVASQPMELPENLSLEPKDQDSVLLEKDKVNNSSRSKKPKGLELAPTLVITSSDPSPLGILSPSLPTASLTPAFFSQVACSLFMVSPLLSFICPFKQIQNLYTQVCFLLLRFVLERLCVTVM
Outline: as §1

[16] = target: T10, ETV2 (Homo sapiens, UniProt O00321 1-342); conditions: protein: recombinant; tags: N-terminal GST; dsDNA, one strand shown
T10 sequence: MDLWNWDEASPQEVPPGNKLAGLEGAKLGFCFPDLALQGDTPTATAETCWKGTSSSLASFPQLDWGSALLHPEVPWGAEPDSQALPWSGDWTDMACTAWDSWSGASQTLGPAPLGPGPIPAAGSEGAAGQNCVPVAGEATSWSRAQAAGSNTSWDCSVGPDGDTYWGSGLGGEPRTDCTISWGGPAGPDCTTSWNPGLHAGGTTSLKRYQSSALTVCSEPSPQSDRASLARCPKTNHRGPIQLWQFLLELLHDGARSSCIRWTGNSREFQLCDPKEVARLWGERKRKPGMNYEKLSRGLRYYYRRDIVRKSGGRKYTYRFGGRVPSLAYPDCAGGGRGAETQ
Outline: as §1

[17] = target: T11, ELF3 (Homo sapiens, UniProt P78545 1-371); conditions: protein: recombinant; tags: N-terminal GST; dsDNA, one strand shown
T11 sequence: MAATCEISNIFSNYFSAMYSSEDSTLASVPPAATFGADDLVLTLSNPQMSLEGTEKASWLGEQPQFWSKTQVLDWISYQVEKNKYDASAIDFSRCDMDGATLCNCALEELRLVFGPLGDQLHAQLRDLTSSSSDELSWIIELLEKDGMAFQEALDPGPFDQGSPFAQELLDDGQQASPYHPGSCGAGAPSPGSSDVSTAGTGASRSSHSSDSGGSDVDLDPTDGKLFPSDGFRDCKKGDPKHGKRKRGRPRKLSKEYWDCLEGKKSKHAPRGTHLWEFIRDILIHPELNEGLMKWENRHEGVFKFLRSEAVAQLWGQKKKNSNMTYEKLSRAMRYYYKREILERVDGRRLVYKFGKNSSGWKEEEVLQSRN
Outline: as §1

[18] = target: CRX (Homo sapiens, UniProt O43186 1-299); conditions: protein: recombinant; tags: N-terminal GST; dsDNA, one strand shown
Chain of CRX (O43186 whole entry): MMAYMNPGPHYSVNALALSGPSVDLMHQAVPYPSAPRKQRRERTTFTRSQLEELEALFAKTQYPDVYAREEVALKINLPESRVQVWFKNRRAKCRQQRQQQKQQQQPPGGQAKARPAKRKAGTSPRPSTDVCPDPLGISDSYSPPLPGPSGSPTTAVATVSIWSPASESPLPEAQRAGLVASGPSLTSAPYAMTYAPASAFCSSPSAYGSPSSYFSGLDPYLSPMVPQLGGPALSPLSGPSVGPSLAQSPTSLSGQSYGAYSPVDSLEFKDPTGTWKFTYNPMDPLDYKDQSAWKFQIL
Outline: as §1

[19] = target: ETV1 (Homo sapiens, UniProt P50549 1-477); conditions: protein: recombinant; tags: N-terminal GST; dsDNA, one strand shown
Chain of ETV1 (P50549 whole entry): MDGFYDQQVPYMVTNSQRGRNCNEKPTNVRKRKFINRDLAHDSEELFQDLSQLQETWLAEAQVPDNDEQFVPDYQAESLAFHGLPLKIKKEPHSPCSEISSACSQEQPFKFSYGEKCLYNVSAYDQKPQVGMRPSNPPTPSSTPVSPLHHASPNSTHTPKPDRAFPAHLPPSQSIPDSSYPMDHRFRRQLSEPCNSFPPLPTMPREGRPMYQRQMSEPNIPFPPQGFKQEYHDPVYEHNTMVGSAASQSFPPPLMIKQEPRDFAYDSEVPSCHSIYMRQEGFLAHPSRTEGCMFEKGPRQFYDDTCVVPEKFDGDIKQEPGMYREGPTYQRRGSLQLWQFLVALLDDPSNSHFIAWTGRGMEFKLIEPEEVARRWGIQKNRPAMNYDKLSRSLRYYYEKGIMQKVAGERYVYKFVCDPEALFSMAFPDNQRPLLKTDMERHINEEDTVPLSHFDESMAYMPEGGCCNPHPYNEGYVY
Outline: as §1

CTAAGC was tested, and the binding signal [1] was 1.09 fold enrichment (6-mer frequency, TF over GST control), the binding signal [2] was 1.06 fold enrichment (6-mer frequency, TF over GST control) and the binding signal [3] was 1.08 fold enrichment (6-mer frequency, TF over GST control). The binding signal [4] was 1.11 fold enrichment (6-mer frequency, TF over GST control), the binding signal [5] was 1.15 fold enrichment (6-mer frequency, TF over GST control) and the binding signal [6] was 1.14 fold enrichment (6-mer frequency, TF over GST control). For the same sequence, the binding signal [7] was 1.03 fold enrichment (6-mer frequency, TF over GST control), the binding signal [8] was 1.16 fold enrichment (6-mer frequency, TF over GST control) and the binding signal [9] was 1.03 fold enrichment (6-mer frequency, TF over GST control). The binding signal [10] was 1.05 fold enrichment (6-mer frequency, TF over GST control), the binding signal [11] was 1.05 fold enrichment (6-mer frequency, TF over GST control) and the binding signal [12] was 1.56 fold enrichment (6-mer frequency, TF over GST control). The binding signal [13] was 1.08 fold enrichment (6-mer frequency, TF over GST control), the binding signal [14] was 1.09 fold enrichment (6-mer frequency, TF over GST control) and the binding signal [15] was 1.16 fold enrichment (6-mer frequency, TF over GST control). The binding signal [16] was 1.17 fold enrichment (6-mer frequency, TF over GST control), the binding signal [17] was 1.12 fold enrichment (6-mer frequency, TF over GST control) and the binding signal [18] was 2.45 fold enrichment (6-mer frequency, TF over GST control). For the same sequence, the binding signal [19] was 1.06 fold enrichment (6-mer frequency, TF over GST control).
